According to PubChem BioAssay AID2284198 (EPA ToxCast):
The source made the active and inactive calls. How the source made its calls: active means hit-call score of the fitted dose curve at least 0.9, where 1 is the maximum; inactive means score below 0.9.

Target: human Adenosine Transporter, SLC29A1 (gene 2030) (UniProt Q99808)
Test: ERF_TW_TR_hSLC35B3: Eurofins (ERF) Transporter Radioligand Binding LeadHunter Assay for human Adenosine Transporter Antagonism
Protocol: ERF_TW_TR_hSLC35B3 is a biochemical, single-readout assay that uses extracted gene-proteins in a cell-free assay. Measurements were taken 1 hour after chemical dosing in a 96-well plate. See Adenosine Human Transporter Binding (Antagonist Radioligand) Assay, Panlabs.ERF_TW_TR_hSLC35B3 is an assay component calculated from the ERF_TW_TR_hSLC35B3 assay. It is designed to measure radioligand binding using a type of binding reporter as detected by scintillation counting with radiometry technology.Data from the assay component ERF_TW_TR_hSLC35B3 was analyzed at the assay endpoint, ERF_TW_TR_hSLC35B3, in the positive analysis fitting direction relative to DMSO as the negative control and baseline of activity. Using a type of binding reporter, loss-of-signal activity can be used to understand changes in transporter binding as they relate to gene SLC29A1. To generalize the intended target to other relatable targets, this assay endpoint is annotated to the transporter intended target family, where the subfamily is nucleoside transporter.
This assay measures binding of [3H]Nitrobenzylthioinosine to sites associated with the transporter of adenosine. Human adenosine transporter membranes are prepared in Tris-HCl buffer pH 7.4. A 24 ug aliquot of membrane is incubated with 0.5 nM [3H]Nitrobenzylthioinosine for 60 minutes at 25C. Non-specific binding is estimated in the presence of 5 uM nitrobenzylthioinosine. Membranes are filtered and washed, the filters are then counted to determine [3H]Nitrobenzylthioinosine specifically bound. Compounds are screened at 10 uM.Test Sample Requirements: Minimum for 1) Screen: 25 ul of 10 mM stock -OR- 1 mg (pre-weighed). 2) Dose Response: 60 ul of 10 mM stock -OR- 1 mg (pre-weighed).

Chain of human Adenosine Transporter, SLC29A1 (gene 2030) (Q99808 whole entry, looked up): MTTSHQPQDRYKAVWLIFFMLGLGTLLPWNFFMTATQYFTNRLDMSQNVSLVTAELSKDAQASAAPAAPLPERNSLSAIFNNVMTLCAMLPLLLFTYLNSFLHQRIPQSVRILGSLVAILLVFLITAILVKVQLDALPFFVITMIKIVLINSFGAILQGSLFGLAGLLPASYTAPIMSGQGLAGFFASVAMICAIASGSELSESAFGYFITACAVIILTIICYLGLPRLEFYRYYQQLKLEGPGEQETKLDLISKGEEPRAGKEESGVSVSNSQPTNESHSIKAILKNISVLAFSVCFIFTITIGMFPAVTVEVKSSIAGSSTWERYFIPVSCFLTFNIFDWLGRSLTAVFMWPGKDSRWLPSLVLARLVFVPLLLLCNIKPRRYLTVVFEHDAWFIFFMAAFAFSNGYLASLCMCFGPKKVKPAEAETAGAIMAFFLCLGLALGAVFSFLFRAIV

AC50, active:
COc1cc(/C=C/C(=O)CC(=O)/C=C/c2ccc(O)c(OC)c2)ccc1O 0.098 µM
O=C(/C=C/c1ccc(O)cc1)CC(=O)/C=C/c1ccc(O)cc1 0.153 µM
COc1cc(CCC(=O)CC(=O)CCc2ccc(O)c(OC)c2)ccc1O 0.574 µM
